Reference: PubChem BioAssay AID1159580 (chemical genetic matrix, 2015)
In all, about 5,500 compounds went through this assay and about 2,000 (36%) were called active. Inconclusive results (about 18%) are left out. Rule as the data show it: active = normalized growth mostly below about 0.91 (no sharp cut-off); inconclusive = no clear call, values can overlap the other calls; inactive = mostly above about 0.92. This is one part of the list.

Test: chemical genetic growth profiling, strain panel (AID 1159580);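 also: tested at 20 µM; growth read once vehicle control cultures reached saturation at 30 °C; 1 = growth at the plate median or of vehicle wells; lower values mean less growth of the strain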
Conditions: S. cerevisiae deletion strains, growth OD

Measured: normalized growth

Cc1c(O)c(C(=O)CC(C)C)c2oc3c(C(=O)CC(C)C)c(O)c(C)c(O)c3c2c1O
inactive: locus YAL013W, strain DEP1, hits give low values 1.01 | locus YBR021W, strain FUR4, hits give low values 0.943 | locus YBR229C, strain ROT2, hits give low values 0.993 | locus YCL029C, strain bik1, hits give low values 1.01 | locus YDL035C, strain GPR1, hits give low values 0.994 | locus YDL074C, strain BRE1, hits give low values 0.978 | locus YDL101C, strain DUN1, hits give low values 1 | locus YDL134C, strain PPH21, hits give low values 0.991 | locus YDL185W, strain tfp1, hits give low values 1 | locus YDL192W, strain arf1, hits give low values 0.987 | locus YDR101C, strain arx1, hits give low values 0.972 | locus YDR150W, strain NUM1, hits give low values 1.01 | locus YDR162C, strain NBP2, hits give low values 1 | locus YDR318W, strain mcm21, hits give low values 0.997 | locus YDR388W, hits give low values 0.985 | locus YDR502C, strain sam2, hits give low values 0.978 | locus YEL061C, strain CIN8, hits give low values 1.01 | locus YER110C, hits give low values 0.995 | locus YER155C, strain BEM2, hits give low values 0.995 | locus YER167W, strain BCK2, hits give low values 0.996 | locus YGL078C, strain dbp3, hits give low values 0.985 | locus YGL086W, strain mad1, hits give low values 0.989 | locus YGL248W, strain PDE1, hits give low values 0.994 | locus YGR135W, strain pre9, hits give low values 0.996 | locus YGR252W, strain gcn5, hits give low values 0.918 | locus YHR030C, strain SLT2, hits give low values 1 | locus YHR079C, strain IRE1 (second series), hits give low values 0.987 | locus YHR094C, strain hxt1, hits give low values 0.986 | locus YHR129C, strain ARP1, hits give low values 1 | locus YHR200W, strain rpn10, hits give low values 0.983 | locus YIL066C, strain RNR3, hits give low values 1 | locus YIL073C, strain SPO22, hits give low values 0.983 | locus YIL125W, strain kgd1, hits give low values 0.995 | locus YIR030C, strain dcg1, hits give low values 0.993 | locus YJL095W, strain BCK1, hits give low values 0.994 | locus YJL134W, strain LCB3, hits give low values 1 | locus YJL168C, strain set2, hits give low values 0.994 | locus YJL187C, strain SWE1 (second series), hits give low values 1 | locus YJR043C, strain POL32, hits give low values 0.958 | locus YKL009W, strain mrt4, hits give low values 0.977 | locus YKL068W, hits give low values 1 | locus YKL085W, strain MDH1 (second series), hits give low values 1.01 | locus YKL085W, strain MDH1, hits give low values 1.01 | locus YKL190W, strain CNB1, hits give low values 1 | locus YKR001C, strain vps1, hits give low values 0.935 | locus YLR039C, strain RIC1, hits give low values 0.787 | locus YLR058C, strain SHM2, hits give low values 1 | locus YLR102C, strain apc9, hits give low values 0.982 | locus YLR262C, strain YPT6, hits give low values 0.811 | locus YLR268W, strain sec22, hits give low values 0.985 | locus YLR330W, strain CHS5, hits give low values 1 | locus YLR342W, strain FKS1 (second series), hits give low values 0.978 | locus YLR371W, strain rom2, hits give low values 0.999 | locus YLR418C, strain cdc73, hits give low values 0.92 | locus YML016C, strain PPZ1, hits give low values 1.01 | locus YML032C, strain rad52, hits give low values 0.999 | locus YML124C, strain tub3, hits give low values 0.99 | locus YMR078C, strain ctf18, hits give low values 1 | locus YMR223W, strain ubp8, hits give low values 0.996 | locus YMR307W, strain GAS1, hits give low values 0.827 | locus YNL067W, strain RPL9B, hits give low values 1.01 | locus YNL233W, strain BNI4, hits give low values 0.968 | locus YNL250W, strain rad50, hits give low values 1.01 | locus YNL271C, strain bni1, hits give low values 1 | locus YNL298W, strain CLA4, hits give low values 1 | locus YNL307C, strain MCK1, hits give low values 0.994 | locus YNR052C, strain pop2, hits give low values 1.01 | locus YOL006C, strain TOP1, hits give low values 0.977 | locus YOL012C, strain htz1 0.768 | locus YOL147C, strain pex11, hits give low values 0.987 | locus YOR061W, strain CKA2, hits give low values 1 | locus YOR069W, strain VPS5, hits give low values 1.01 | locus YOR136W, strain idh2, hits give low values 0.99 | locus YOR144C, strain elg1, hits give low values 0.996 | locus YOR184W, strain ser1, hits give low values 0.974 | locus YOR316C, strain cot1, hits give low values 0.986 | locus YPL241C, strain CIN2, hits give low values 1 | locus YPR119W, strain clb2, hits give low values 0.989 | locus YPR141C, strain kar3, hits give low values 0.991 | locus YPR163C, strain tif3, hits give low values 0.99 | locus YPR167C, strain met16, hits give low values 1 | strain wtn01, hits give low values 0.975
